Experimental data: PubChem BioAssay (EPA / NIEHS)
Activity calls are given as the source filed them. The calls were made as follows: active = hit-call score of the fitted dose curve at least 0.9, where 1 is the maximum; inactive = score below 0.9.

What was measured:
[1] = ATG_CRE_CIS: Attagene CIS-FACTORIAL HepG2 Assay for human cAMP Responsive Element (CRE) binding protein 3 (AID 2282926); conditions: HepG2 CRE cis-reporter, Attagene multiplexed mRNA; actives raise or lower the signal
In short: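 HepG2 cells transiently transfected with a multiplexed reporter library (CRE-driven unit among them) were dosed for 24 h. Reporter mRNA was quantified by RT-PCR, fluorescent labelling, HpaI digestion and capillary electrophoresis, with bidirectional fitting against DMSO baseline.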

[2] = molecular target: CCAAT/enhancer-binding protein beta (Homo sapiens) (UniProt P17676); test: ATG_C_EBP_CIS: Attagene CIS-FACTORIAL HepG2 Assay for human CCAAT/Enhancer Binding Protein (C/EBP) beta (AID 2282927); conditions: HepG2 Attagene cis-factorial transcription factor reporter; actives raise or lower the signal
In short: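 Endogenous transcription factor activity in human liver HepG2 cells is inferred from induction of a CEBPB-linked reporter mRNA. Exposure lasts 24 h; activity is fitted in both directions relative to DMSO.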

[3] = ATG_CMV_CIS: Attagene CIS-FACTORIAL HepG2 Assay for human CMV (Internal Marker) (AID 2282928); conditions: HepG2 CMV promoter reporter, transcription factor profiling; actives raise or lower the signal;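 also: endpoint acts as a background internal control marker rather than a target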
In short: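 Cell system: HepG2, transiently transfected multiple reporter units under cis promoters. Exposure: 24 h. Detection: RT-PCR, FAM labeling, HpaI digestion, capillary electrophoresis. Analysis: bidirectional, DMSO baseline.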

[4] = ATG_DR4_LXR_CIS: Attagene CIS-FACTORIAL HepG2 Assay for human Liver X Receptor (LXR), DR4 submotif (AID 2282929); conditions: HepG2 Attagene DR4 cis-reporter, mRNA transcription; actives raise or lower the signal
In short: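 HepG2, transient MRTU transfection, cis-element (DR4) promoter; 24 h compound exposure; total RNA → oligo(dT) RT → PCR → 6-FAM primer extension → HpaI cut → CE. Gain/loss vs DMSO, bidirectional fit.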

[5] = molecular target: Aryl hydrocarbon receptor (Homo sapiens) (UniProt P35869); test: ATG_Ahr_CIS: Attagene CIS-FACTORIAL HepG2 Assay for human Aryl Hydrocarbon Receptor (Ahr) (AID 2282930); conditions: HepG2 AhR cis-factorial reporter transcription; actives raise or lower the signal
In short: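 Transient MRTU transfection of HepG2 → 24 h compound exposure → total RNA, oligo(dT) RT → PCR, 6-FAM extension, HpaI cut → CE fluorescence. DMSO = baseline; bidirectional curve fit.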

[6] = ATG_AP_1_CIS: Attagene CIS-FACTORIAL HepG2 Assay for human Activator Protein 1 (AP-1) (AID 2282931); conditions: HepG2 Attagene cis-factorial AP-1 reporter mRNA; actives raise or lower the signal
In short: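 Transient MRTU transfection of HepG2 → 24 h chemical treatment → RNA isolation, RT-PCR, 6-FAM labelling, HpaI digest → capillary electrophoresis. Fit: bidirectional, DMSO negative control.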

[7] = ATG_AP_2_CIS: Attagene CIS-FACTORIAL HepG2 Assay for human Activator Protein 2 (AP-2) (AID 2282932); conditions: HepG2 AP-2 cis-reporter, Attagene transcription factor profiling; actives raise or lower the signal
In short: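 HepG2, transient MRTU transfection, cis-regulated reporters; 24 h compound exposure; RNA isolated, RT-PCR, 6-FAM labelling, HpaI digest, CE fluorescence. DMSO = negative control/baseline, bidirectional fit.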

[8] = ATG_BRE_CIS: Attagene CIS-FACTORIAL HepG2 Assay for human Bone Morphogenetic Protein (BMP) Response Element (BRE) (AID 2282933); conditions: HepG2 BMP response element reporter, Attagene transcription factor profiling; actives raise or lower the signal
In short: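 Transient MRTU transfection of human HepG2 liver cells; 24 h compound treatment; total RNA isolated, reverse-transcribed, PCR-amplified, 6-FAM labelled, HpaI-cut, capillary electrophoresis. DMSO = negative control/baseline, bidirectional fit.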

[9] = molecular target: Retinoic acid receptor alpha (Homo sapiens) (UniProt P10276); test: ATG_DR5_RAR_CIS: Attagene CIS-FACTORIAL HepG2 Assay for human Retinoic Acid Receptor Alpha (RARE), DR5 submotif (AID 2282934); conditions: HepG2 Attagene cis-factorial RARE DR5 reporter, mRNA; actives raise or lower the signal;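 as to AC50: reporter responds to endogenous RAR alpha beta and gamma in HepG2 not RARA alone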
In short: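 Transient MRTU transfection of HepG2; 24 h compound treatment; TriZol RNA, oligo(dT) RT, PCR, FAM labelling, capillary electrophoresis. Bidirectional fit vs DMSO. Endogenous TF activity at DR5 RARE.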

[10] = molecular target: Transcription factor E2F1 (Homo sapiens) (UniProt Q01094); test: ATG_E2F_CIS: Attagene CIS-FACTORIAL HepG2 Assay for human E2F Transcription Factor 1 (AID 2282935); conditions: HepG2 Attagene cis-reporter, E2F reporter RNA transcripts; actives raise or lower the signal
In short: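 Cis-element reporter mRNA induction in transiently transfected HepG2, 24 h exposure. Activity fitted in both directions relative to DMSO negative control.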

Measured: AC50

Retinoic acid receptor alpha (Homo sapiens), sequence (P10276 whole entry, looked up): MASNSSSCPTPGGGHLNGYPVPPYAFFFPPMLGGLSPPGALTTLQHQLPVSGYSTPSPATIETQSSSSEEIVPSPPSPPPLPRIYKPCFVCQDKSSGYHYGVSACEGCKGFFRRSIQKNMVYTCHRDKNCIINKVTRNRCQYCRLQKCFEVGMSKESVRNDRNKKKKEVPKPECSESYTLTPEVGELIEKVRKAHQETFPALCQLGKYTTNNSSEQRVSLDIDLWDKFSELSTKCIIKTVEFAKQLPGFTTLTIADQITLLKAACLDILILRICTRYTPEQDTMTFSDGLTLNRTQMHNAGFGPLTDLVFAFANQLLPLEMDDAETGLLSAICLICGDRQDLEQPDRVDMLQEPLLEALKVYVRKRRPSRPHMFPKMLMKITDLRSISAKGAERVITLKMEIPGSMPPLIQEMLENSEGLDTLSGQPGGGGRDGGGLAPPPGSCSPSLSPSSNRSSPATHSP
CCAAT/enhancer-binding protein beta (Homo sapiens), sequence (P17676 whole entry, looked up): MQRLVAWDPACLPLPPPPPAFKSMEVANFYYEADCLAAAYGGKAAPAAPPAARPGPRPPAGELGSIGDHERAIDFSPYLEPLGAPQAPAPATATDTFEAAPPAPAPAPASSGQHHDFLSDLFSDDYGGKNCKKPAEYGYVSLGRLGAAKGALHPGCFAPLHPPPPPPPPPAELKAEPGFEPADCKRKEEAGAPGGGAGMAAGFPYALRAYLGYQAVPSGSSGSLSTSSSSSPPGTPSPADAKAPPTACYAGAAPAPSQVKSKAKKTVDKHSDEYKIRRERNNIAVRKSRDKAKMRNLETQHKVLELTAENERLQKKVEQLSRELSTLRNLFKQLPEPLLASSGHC
Aryl hydrocarbon receptor (Homo sapiens), sequence (P35869 whole entry, looked up): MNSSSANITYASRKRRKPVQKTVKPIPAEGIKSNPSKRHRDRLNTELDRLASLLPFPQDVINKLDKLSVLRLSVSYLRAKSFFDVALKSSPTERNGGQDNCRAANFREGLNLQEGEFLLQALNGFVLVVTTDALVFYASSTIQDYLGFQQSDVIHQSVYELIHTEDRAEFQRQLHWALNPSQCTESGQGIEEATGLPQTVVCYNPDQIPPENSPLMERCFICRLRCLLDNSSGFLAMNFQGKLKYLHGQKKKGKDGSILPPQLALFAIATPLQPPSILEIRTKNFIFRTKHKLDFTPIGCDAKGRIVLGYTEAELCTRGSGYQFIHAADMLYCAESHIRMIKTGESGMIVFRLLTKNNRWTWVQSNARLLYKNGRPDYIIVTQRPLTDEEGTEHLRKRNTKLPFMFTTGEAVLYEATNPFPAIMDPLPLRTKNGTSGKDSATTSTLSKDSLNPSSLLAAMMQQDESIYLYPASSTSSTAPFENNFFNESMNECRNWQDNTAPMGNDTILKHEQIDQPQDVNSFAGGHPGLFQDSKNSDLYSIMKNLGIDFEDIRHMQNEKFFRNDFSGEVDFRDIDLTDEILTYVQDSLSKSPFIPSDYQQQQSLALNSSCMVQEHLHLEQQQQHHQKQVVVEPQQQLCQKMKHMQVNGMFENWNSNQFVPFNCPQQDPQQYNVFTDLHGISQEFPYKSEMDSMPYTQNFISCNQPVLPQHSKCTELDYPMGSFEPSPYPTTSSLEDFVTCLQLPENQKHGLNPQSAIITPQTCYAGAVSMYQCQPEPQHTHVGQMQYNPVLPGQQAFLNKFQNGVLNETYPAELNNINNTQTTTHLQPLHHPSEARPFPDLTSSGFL
Transcription factor E2F1 (Homo sapiens), sequence (Q01094 whole entry, looked up): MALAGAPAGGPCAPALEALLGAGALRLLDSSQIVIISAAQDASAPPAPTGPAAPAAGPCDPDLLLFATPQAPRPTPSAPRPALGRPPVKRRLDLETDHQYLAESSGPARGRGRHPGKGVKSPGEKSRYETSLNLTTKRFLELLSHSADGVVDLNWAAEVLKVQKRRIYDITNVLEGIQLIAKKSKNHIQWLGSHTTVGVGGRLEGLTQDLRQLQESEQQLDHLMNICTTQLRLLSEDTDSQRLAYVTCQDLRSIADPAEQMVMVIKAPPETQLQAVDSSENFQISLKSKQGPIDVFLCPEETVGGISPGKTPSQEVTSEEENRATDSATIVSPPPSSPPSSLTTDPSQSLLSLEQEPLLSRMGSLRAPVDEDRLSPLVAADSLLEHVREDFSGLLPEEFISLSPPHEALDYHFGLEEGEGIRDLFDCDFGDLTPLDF

CC(C)(C)C(=O)CCc1ccc(Cl)cc1
inactive: all assays above

CC(C)c1ccc2cc(C(C)C)ccc2c1
inactive: [4] | [7] | [10]
active: [1] 62 µM | [2] 64.6 µM | [3] 45.5 µM | [5] 135 µM | [6] 55.8 µM | [9] 67 µM

CCc1ccc2c(c1)C(=O)c1ccccc1C2=O
active: [5] 5.39 µM
not listed: [8] | [10]
inactive: all other assays above

O=C(Oc1ccccc1)c1ccc2ccccc2c1O
active: [5] 17 µM | [6] 97.4 µM | [8] 76.2 µM
inactive: all other assays above

O=C1C=CC(=O)O1
inactive: all assays above

CCCCCCCCCCCCCCCC[N+](C)(C)CC
active: [3] 8.84 µM | [4] 9.13 µM | [6] 16.3 µM | [7] 12.6 µM | [10] 5.48 µM
inactive: [1] | [2] | [5] | [8] | [9]

C=C[Si](C)(C)O[Si](C)(C)C=C
active: [5] 100 µM
not listed: [8]
inactive: all other assays above

CC(=O)Oc1ccc(C)cc1
not listed: [8]
inactive: all other assays above

CN(C)c1ccc(C(=N)c2ccc(N(C)C)cc2)cc1
active: [1] 0.399 µM | [2] 0.871 µM | [4] 0.056 µM | [5] 0.334 µM | [9] 7.38 µM
inactive: [3] | [6] | [7] | [10]

CCCCCCCCCCOS(=O)(=O)O
active: [4] 67 µM | [9] 61.3 µM
not listed: [8]
inactive: all other assays above

CC(=O)OC1C2(C)CCC(C2)C1(C)C (centres undefined)
not listed: [8]
inactive: all other assays above

O=C(O)c1cc(Cl)cc([N+](=O)[O-])c1Cl
not listed: [8]
inactive: all other assays above

C=C(C)c1cccc(C(C)(C)N=C=O)c1
active: [5] 100 µM
not listed: [8]
inactive: all other assays above

CC(C)c1ccc2c(C(C)C)cc(C(C)C)c(S(=O)(=O)O)c2c1
not listed: [8]
inactive: all other assays above

O=C(Nc1cccc(C(F)(F)F)c1)c1cc(Br)cc(Br)c1O
active: [1] 100 µM | [3] 160 µM | [4] 38.3 µM | [7] 5.76 µM
not listed: [8]
inactive: all other assays above

Cc1cccc(C(=O)O)c1
not listed: [8]
inactive: all other assays above

C=C(C)[C@H]1CC=C(C)CC1
not listed: [9]
inactive: all other assays above

[Cl][In]([Cl])[Cl]
not listed: [8]
inactive: all other assays above

CC(=O)Nc1ccc2c(c1)Cc1cc(NC(C)=O)ccc1-2
not listed: [8] | [10]
inactive: all other assays above

NC(=O)C1CO1 (centres undefined)
not listed: [8]
inactive: all other assays above

CC/C=C\C/C=C\C/C=C\CCCCCCCC(=O)O
active: [1] 173 µM | [4] 153 µM | [6] 161 µM
not listed: [8]
inactive: all other assays above

C1=Cc2ccccc2C1
active: [5] 5.55 µM
not listed: [8]
inactive: all other assays above

CC(C)CCCC(C)CC=O (centres undefined)
not listed: [8]
inactive: all other assays above

COc1ccc(-c2coc3cc(O)ccc3c2=O)cc1
active: [5] 20 µM
not listed: [8]
inactive: all other assays above

O=C(O)c1cc2ccccc2nc1C(=O)O
active: [5] 41.1 µM
not listed: [8]
inactive: all other assays above

O=C1CCCN1CCO
not listed: [8]
inactive: all other assays above

CC(C)(C)c1ccc(N)cc1
inactive: all assays above

C=C(C)[C@@H]1CCC2=CCC[C@@H](C)[C@]2(C)C1
active: [3] 67 µM | [6] 100 µM
not listed: [8] | [10]
inactive: all other assays above

CCCCCCCCCCCCCCCC[n+]1ccccc1
inactive: [5] | [8] | [10]
active: [1] 0.873 µM | [2] 0.852 µM | [3] 33.4 µM | [4] 8.64 µM | [6] 20.4 µM | [7] 21 µM | [9] 7.8 µM

CC(=O)NS(=O)(=O)c1ccc(N)cc1
not listed: [8]
inactive: all other assays above

OCCN(CCO)c1ccccc1
active: [5] 13.7 µM
inactive: all other assays above

Cc1cccc(N(C)C(=S)Oc2ccc3ccccc3c2)c1
not listed: [8]
inactive: all other assays above

CC(C)=CCC[C@H](C)CCO
not listed: [8]
inactive: all other assays above

CC1=CC[C@H](C(C)C)C=C1
not listed: [9]
inactive: all other assays above

CCC(C)C=O (centres undefined)
not listed: [8]
inactive: all other assays above

Cc1ccccc1C
not listed: [8]
inactive: all other assays above

C[Si](C)O[Si](C)(C)O[Si](C)(C)O[Si](C)C
not listed: [8]
inactive: all other assays above

C=C(C)CCO
not listed: [8]
inactive: all other assays above

OC1CCCCCCCCCCC1
active: [3] 75.4 µM | [4] 40.5 µM
not listed: [8]
inactive: all other assays above

CC1(C)S[C@@H]2[C@H](NC(=O)COc3ccccc3)C(=O)N2[C@H]1C(=O)O
not listed: [8]
inactive: all other assays above
